Reference: PubChem BioAssay AID743025 (Vanderbilt Specialized Chemistry Center, 2013)
Values without a mark were called inactive.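 Rule for the calls: active = IC50 below 10 µM at human M5 in a calcium flux test, acting as a negative modulator; inactive = the rest.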

Target: Muscarinic acetylcholine receptor M5 (Homo sapiens) (UniProt P08912)
Experiment: inhibition of ACh-evoked M5 calcium signal – cell-based, single concentration, human M5 (AID 743025)
Conditions: CHO-K1 hM5, ACh EC80 calcium flux, Fluo-4; at 10 µM; stronger effect = lower value

Muscarinic acetylcholine receptor M5 (Homo sapiens), sequence (P08912 whole entry, looked up): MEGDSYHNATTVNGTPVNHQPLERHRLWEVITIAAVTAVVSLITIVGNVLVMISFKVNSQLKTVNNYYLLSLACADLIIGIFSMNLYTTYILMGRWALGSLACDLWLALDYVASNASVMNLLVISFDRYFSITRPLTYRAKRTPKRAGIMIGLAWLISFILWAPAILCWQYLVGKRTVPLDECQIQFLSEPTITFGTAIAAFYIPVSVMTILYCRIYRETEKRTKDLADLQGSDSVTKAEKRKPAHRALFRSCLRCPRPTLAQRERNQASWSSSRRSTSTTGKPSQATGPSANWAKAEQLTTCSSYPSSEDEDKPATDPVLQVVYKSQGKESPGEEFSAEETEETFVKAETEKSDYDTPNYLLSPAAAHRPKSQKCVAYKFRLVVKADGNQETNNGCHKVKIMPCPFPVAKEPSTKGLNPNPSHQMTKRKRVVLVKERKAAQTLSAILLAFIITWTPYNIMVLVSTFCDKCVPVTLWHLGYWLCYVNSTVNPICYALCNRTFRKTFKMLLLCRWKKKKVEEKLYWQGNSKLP

Row | SMILES | activity remaining
1 | O=C1c2ncccc2C2(c3ccccc3)NCCN12 (configuration not stated) | 67.2%
2 | O=C1c2ccccc2C2(c3ccc(Cl)cc3)NCCN12 (configuration not stated) | 78.7%
